Assay results from the supplement of paper PMC9694430.
“And” between values parts separate entries of the source, which are not always exact repeats. Identical values can stand only once. Counter-ions that a name gives are not always drawn.

Test system: LOC_OS01G67340-cb003
Assay: thermal shift delta Tm vs DMSO control; higher = stronger stabilization (binding)
Conditions: 12.5 µM; protein concentration 2 µM
In short: (§1)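 Heating from 25°C to 95°C at 0.05°C/s, fluorescence was recorded for 19.5 μl wells of 2 μM E. coli-expressed, purified rice kinase domain in 100 mM potassium phosphate pH 7.5, 150 mM NaCl, 10% glycerol and 5 × SYPRO Orange with compound in DMSO. Boltzmann fits gave melting temperatures for this differential scanning fluorimetry assay. The shift reported is the mean of three replicates against the DMSO-only protein.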
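Further: purified Escherichia coli-expressed rice kinase domain construct.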

Row | Compound | thermal shift delta Tm
1 | COc1cc(Nc2ncc(F)c(Nc3ccc4c(n3)NC(=O)C(C)(C)O4)n2)cc(OC)c1OC | 0.45 °C
2 | Cc1ccc(-n2nc(C(C)(C)C)cc2NC(=O)Nc2ccc(OCCN3CCOCC3)c3ccccc23)cc1 [Doramapimod (BIRB 796)] | 0.16 °C
3 | CC#CC(=O)N1CC[C@@H](n2c(=O)n(-c3ccc(Oc4ccccc4)cc3)c3c(N)ncnc32)C1 [ONO-4059 (GS-4059) hydrochloride] | 0.27 °C
4 | O=C(NC[C@H](O)CO)c1ccncc1Nc1ccc(I)cc1F | -0.19 °C
5 | CO[C@H]1C[C@@H]2CC[C@@H](C)[C@@](O)(O2)C(=O)C(=O)N2CCCC[C@H]2C(=O)O[C@H]([C@H](C)C[C@@H]2CC[C@@H](O)[C@H](OC)C2)CC(=O)[C@H](C)/C=C(\C)[C@@H](O)[C@@H](OC)C(=O)[C@H](C)C[C@H](C)/C=C/C=C/C=C/1C [Rapamycin (Sirolimus)] | -0.59 °C
6 | COc1c(C)c(C(=O)c2ccc(N)c(C(=O)O)c2)n2ccccc12 | -0.08 °C
7 | CC(C)CC(=O)Nc1n[nH]c2c1CN(C(=O)C1CCN(C)CC1)C2(C)C | 0.25 °C
8 | COc1cc2ncnc(Nc3ccc(O)c(Br)c3)c2cc1OC | 0.7 °C
9 | CCN(CC)CCCC(C)Nc1nc(C)cc(Nc2ccc3nc(C)cc(N)c3c2)n1 (centres undefined) | 0.08 °C
10 | Cc1cc(NC(=O)c2cccc(NC(=O)/C=C/CN(C)C)c2)ccc1Nc1nccc(-c2cccnc2)n1 | 0.69 °C
11 | COc1cc2ncnc(Nc3cccc(Cl)c3F)c2cc1OC(=O)N1CCN(C)C[C@H]1C | 0.62 °C
12 | Cc1ccc(C(=O)Nc2ccc(Oc3cc4cnn(C)c4cc3-c3cn[nH]c3)c(F)c2)c(=O)n1-c1ccc(F)cc1 | 1.33 °C
13 | CC#CC(=O)N1CCC[C@H]1c1nc(-c2ccc(C(=O)Nc3ccccn3)cc2)c2c(N)nccn12 [Acalabrutinib (ACP-196)] | 0.39 °C
14 | Nc1ncccc1-c1nc2ccc(-c3ccccc3)nc2n1-c1ccc(C2(N)CCC2)cc1 [Miransertib (ARQ 092) HCl] | 0.08 °C
15 | Cc1cc(C(C)Nc2ccccc2)c2nc(N3CCOCC3)cc(=O)n2c1 (centres undefined) | -0.69 °C
16 | COc1cc2nccc(Oc3ccc(NC(=O)C4(C(=O)Nc5ccc(F)cc5)CC4)cc3)c2cc1OC [Cabozantinib malate (XL184)] | 0.53 °C
17 | COC(=O)N[C@@H](C)CNc1nccc(-c2cn(C(C)C)nc2-c2cc(Cl)cc(NS(C)(=O)=O)c2F)n1 [Encorafenib (LGX818)] | 0.27 °C
18 | COc1ccc(C(=O)Nc2sc3c(c2C(N)=O)CCCC3)cc1OC | 1.69 °C
19 | CN1C(=O)[C@@H](NC(=O)c2n[nH]c(Cc3ccccc3)n2)COc2ccccc21 | 0.17 °C

Row | Compound | thermal shift delta Tm
20 | Nc1nccc(Oc2ccc(NC(=O)c3c[nH]cc(-c4ccc(F)cc4)c3=O)cc2F)c1Cl | 2.23 °C
21 | COc1cc2c(c(OC)c1OC)-c1c(cc3c(c1OC)OCO3)CC(C)C(C)C2 (centres undefined) [Schisandrin B (Sch B)] | -0.14 °C
22 | COC(=O)c1ccc2c(c1)NC(=O)/C2=C(\Nc1ccc(N(C)C(=O)CN2CCN(C)CC2)cc1)c1ccccc1 [Nintedanib (BIBF 1120)] | 0.48 °C
23 | O=C(Nc1ccccc1C(=O)NC1CCCCNC1=O)c1cc2ccccc2s1 (centres undefined) | 0.41 °C
24 | Cc1cc(C)c(/C=C2\C(=O)Nc3ccccc32)[nH]1 [Semaxanib (SU5416)] | 2.32 °C
25 | N#Cc1cccc(-c2c[nH]c3ncnc(N4CCOCC4)c23)c1 | 1.62 °C
26 | Cc1ccc2nc(NCCN)c3ncc(C)n3c2c1 | 0.55 °C
27 | C[C@@H]1CCN(C(=O)CC#N)C[C@@H]1N(C)c1ncnc2[nH]ccc12 | 0.15 °C and 0.3 °C
28 | Cc1nc(NC(=O)N2CCC[C@H]2C(N)=O)sc1-c1ccnc(C(C)(C)C(F)(F)F)c1 [Alpelisib (BYL719)] | 0.12 °C
29 | CNc1nc(Nc2cn(C(C)(C)C#N)nc2C)ncc1C(F)(F)F | 0.49 °C
30 | O=C(Nc1c[nH]nc1-c1nc2ccc(CN3CCOCC3)cc2[nH]1)NC1CC1 | 1.94 °C
31 | N#Cc1ccc(-c2c(-c3ncn[nH]3)sc(N3CCOCC3)c2C#N)c(F)c1 | 0.56 °C
32 | Oc1cccc(-c2nc(N3CCOCC3)c3oc4ncccc4c3n2)c1 | 0.14 °C
33 | CN(C)C/C=C/C(=O)Nc1ccc(C(=O)Nc2cccc(Nc3ncc(Cl)c(-c4c[nH]c5ccccc45)n3)c2)cc1 | 4.17 °C
34 | CCNC(=O)Nc1ccc(-c2nc(N3CCOC[C@@H]3C)c3c(n2)C(C)(C)S(=O)(=O)C3)cc1 | 0.5 °C
35 | CNC(=O)c1cc(Oc2ccc3nc(N[C@@H]4CCCC[C@H]4O)sc3c2)ccn1 | 1.16 °C
36 | CN(C)CCOc1ccc(-c2nc(-c3ccncc3)c(-c3ccc4c(c3)CC/C4=N\O)[nH]2)cc1 | -0.45 °C
37 | Cc1ccc(NC(=O)c2cccc(N(C)C)c2)cc1NC(=O)c1ccc(O)cc1 | -0.19 °C

Test system: LOC_OS01G70970-cb002
Assay: as above
Conditions: 12.5 µM; protein concentration 2 µM
In short: as §1

Row | Compound | thermal shift delta Tm
38 | COc1cc(Nc2ncc(F)c(Nc3ccc4c(n3)NC(=O)C(C)(C)O4)n2)cc(OC)c1OC | 2.5 °C
39 | Cc1ccc(-n2nc(C(C)(C)C)cc2NC(=O)Nc2ccc(OCCN3CCOCC3)c3ccccc23)cc1 [Doramapimod (BIRB 796)] | 0.56 °C
40 | CC#CC(=O)N1CC[C@@H](n2c(=O)n(-c3ccc(Oc4ccccc4)cc3)c3c(N)ncnc32)C1 [ONO-4059 (GS-4059) hydrochloride] | 0.11 °C
41 | O=C(NC[C@H](O)CO)c1ccncc1Nc1ccc(I)cc1F | 0.16 °C
42 | CO[C@H]1C[C@@H]2CC[C@@H](C)[C@@](O)(O2)C(=O)C(=O)N2CCCC[C@H]2C(=O)O[C@H]([C@H](C)C[C@@H]2CC[C@@H](O)[C@H](OC)C2)CC(=O)[C@H](C)/C=C(\C)[C@@H](O)[C@@H](OC)C(=O)[C@H](C)C[C@H](C)/C=C/C=C/C=C/1C [Rapamycin (Sirolimus)] | 0.17 °C
43 | COc1c(C)c(C(=O)c2ccc(N)c(C(=O)O)c2)n2ccccc12 | 0.36 °C
44 | CC(C)CC(=O)Nc1n[nH]c2c1CN(C(=O)C1CCN(C)CC1)C2(C)C | 0.19 °C
45 | COc1cc2ncnc(Nc3ccc(O)c(Br)c3)c2cc1OC | 0.81 °C
46 | CCN(CC)CCCC(C)Nc1nc(C)cc(Nc2ccc3nc(C)cc(N)c3c2)n1 (centres undefined) | 0.16 °C
47 | Cc1cc(NC(=O)c2cccc(NC(=O)/C=C/CN(C)C)c2)ccc1Nc1nccc(-c2cccnc2)n1 | 1.62 °C
48 | COc1cc2ncnc(Nc3cccc(Cl)c3F)c2cc1OC(=O)N1CCN(C)C[C@H]1C | 0.55 °C
49 | Cc1ccc(C(=O)Nc2ccc(Oc3cc4cnn(C)c4cc3-c3cn[nH]c3)c(F)c2)c(=O)n1-c1ccc(F)cc1 | 0.33 °C
50 | CC#CC(=O)N1CCC[C@H]1c1nc(-c2ccc(C(=O)Nc3ccccn3)cc2)c2c(N)nccn12 [Acalabrutinib (ACP-196)] | 0.4 °C
51 | Nc1ncccc1-c1nc2ccc(-c3ccccc3)nc2n1-c1ccc(C2(N)CCC2)cc1 [Miransertib (ARQ 092) HCl] | 0.38 °C
52 | Cc1cc(C(C)Nc2ccccc2)c2nc(N3CCOCC3)cc(=O)n2c1 (centres undefined) | 0.34 °C
53 | COc1cc2nccc(Oc3ccc(NC(=O)C4(C(=O)Nc5ccc(F)cc5)CC4)cc3)c2cc1OC [Cabozantinib malate (XL184)] | 0.57 °C
54 | COC(=O)N[C@@H](C)CNc1nccc(-c2cn(C(C)C)nc2-c2cc(Cl)cc(NS(C)(=O)=O)c2F)n1 [Encorafenib (LGX818)] | 0.24 °C
55 | COc1ccc(C(=O)Nc2sc3c(c2C(N)=O)CCCC3)cc1OC | 0.41 °C
56 | CN1C(=O)[C@@H](NC(=O)c2n[nH]c(Cc3ccccc3)n2)COc2ccccc21 | 0.41 °C

Row | Compound | thermal shift delta Tm
57 | Nc1nccc(Oc2ccc(NC(=O)c3c[nH]cc(-c4ccc(F)cc4)c3=O)cc2F)c1Cl | 6.22 °C
58 | COc1cc2c(c(OC)c1OC)-c1c(cc3c(c1OC)OCO3)CC(C)C(C)C2 (centres undefined) [Schisandrin B (Sch B)] | 0.46 °C
59 | COC(=O)c1ccc2c(c1)NC(=O)/C2=C(\Nc1ccc(N(C)C(=O)CN2CCN(C)CC2)cc1)c1ccccc1 [Nintedanib (BIBF 1120)] | 2.57 °C
60 | O=C(Nc1ccccc1C(=O)NC1CCCCNC1=O)c1cc2ccccc2s1 (centres undefined) | 0.19 °C
61 | Cc1cc(C)c(/C=C2\C(=O)Nc3ccccc32)[nH]1 [Semaxanib (SU5416)] | 2.72 °C
62 | N#Cc1cccc(-c2c[nH]c3ncnc(N4CCOCC4)c23)c1 | 0.07 °C
63 | Cc1ccc2nc(NCCN)c3ncc(C)n3c2c1 | 0.33 °C
64 | C[C@@H]1CCN(C(=O)CC#N)C[C@@H]1N(C)c1ncnc2[nH]ccc12 | 0.37 °C and 0.59 °C
65 | Cc1nc(NC(=O)N2CCC[C@H]2C(N)=O)sc1-c1ccnc(C(C)(C)C(F)(F)F)c1 [Alpelisib (BYL719)] | 0.36 °C
66 | CNc1nc(Nc2cn(C(C)(C)C#N)nc2C)ncc1C(F)(F)F | 0.2 °C
67 | O=C(Nc1c[nH]nc1-c1nc2ccc(CN3CCOCC3)cc2[nH]1)NC1CC1 | 7.9 °C
68 | N#Cc1ccc(-c2c(-c3ncn[nH]3)sc(N3CCOCC3)c2C#N)c(F)c1 | 0.2 °C
69 | Oc1cccc(-c2nc(N3CCOCC3)c3oc4ncccc4c3n2)c1 | 0.33 °C
70 | CN(C)C/C=C/C(=O)Nc1ccc(C(=O)Nc2cccc(Nc3ncc(Cl)c(-c4c[nH]c5ccccc45)n3)c2)cc1 | 11.9 °C
71 | CCNC(=O)Nc1ccc(-c2nc(N3CCOC[C@@H]3C)c3c(n2)C(C)(C)S(=O)(=O)C3)cc1 | 0.57 °C
72 | CNC(=O)c1cc(Oc2ccc3nc(N[C@@H]4CCCC[C@H]4O)sc3c2)ccn1 | 0.25 °C
73 | CN(C)CCOc1ccc(-c2nc(-c3ccncc3)c(-c3ccc4c(c3)CC/C4=N\O)[nH]2)cc1 | 0.15 °C
74 | Cc1ccc(NC(=O)c2cccc(N(C)C)c2)cc1NC(=O)c1ccc(O)cc1 | 0.28 °C
